# Screening data from PubChem BioAssay.
# pS6 MEF inh – inhibitors of mTORC1 signaling in Tsc2-/- p53-/- MEF cells; Tsc2-/- p53-/- MEF, phospho-rpS6 immunofluorescence/PI, 24 h; Potency, µM (doses to about 38.3 µM), hits mostly inhibitors; 44,000 compounds, 0.78% hits; AID 493208; further: nearly all actives have a fitted effect of over 50% in size
#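 Tsc2-/-, p53-/- mouse embryonic fibroblasts (empty-vector line) exposed to compound 24 hrs at 37 C, fixed, immunostained for phospho-rpS6 and counterstained with propidium iodide. Acumen laser scanning gives % positive cells from Alexa 488/PI ratio, thresholded using 7.5 nM rapamycin; PI count gives viability.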
# PMP22 txn – modulators of PMP22 gene transcription in S16 Schwann cells; AID 1508649; S16 Pmp22-F2sN Schwann cells, FLuc/NLuc coincidence luminescence, 24 h; Potency, µM (doses to about 57.5 µM), actives largely listed as inhibitors; 43,000 compounds, 2% hits; active means clear falling dose curves in both reporters; inconclusive means both reporters move, but less clearly or upward; inactive means either reporter flat; the % is the NLuc reporter signal
#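 Reporter cells (S16 Pmp22-F2sN, 500–1,000 per well) exposed to compounds for 24 h, 37C, 5% CO2; lysis with FLuc read after 10 min, then Stop&Glo and NLuc read after 10 min.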
# p53null 39C tox – kills p53 null cells at the nonpermissive temperature; H1299 p53-null (neo) cells, 39C, ATPlite viability, 24 h; Potency, µM (highest dose often 46.1 µM), actives largely listed as cytotoxic; 55,000 compounds, 0.97% hits; AID 904; further: nearly all actives have a fitted effect of over 50% in size
#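 Following overnight plating at 37C (600 cells/well), H1299-neo or H1299-p53A138V cells are dosed up to 46 uM. Incubation lasts 24 hr at 39C before ATP detection.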
# S16 viability – S16 Schwann cell cytotoxicity; Potency, µM (titrated, usually from 57.5 µM), hits mostly cytotoxic; S16 Pmp22-F2sN Schwann cells (luciferase reporters placed in the Pmp22 gene) viability, CellTiter-Glo, 24 h; 43,000 compounds, 0.48% hits; AID 1508642; further: nearly all actives have a fitted effect of over 65% in size
#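 Rat S16 Schwann reporter line, 24 h treatment with library compounds delivered at 23 nL per well. Cell viability by CellTiter-Glo luminescence.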
# p53null 32C kill – kills p53 null cells at the permissive temperature; H1299-neo p53 null cells, ATP luminescence, 24 h, 32C; Potency, µM (top dose mostly 46.1 µM), actives largely listed as cytotoxic; 55,000 compounds, 0.62% hits; AID 903; further: nearly all actives have a fitted effect of over 55% in size
#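 Cells lacking p53 (H1299-neo) are plated at 600 per well and allowed to settle overnight at 37C. Test compounds (up to 46 uM) are added and held 24 hours at 32C, then ATP is quantified by luminescence.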
# OvCa metastasis – blocks SKOV3ip1 adhesion and invasion in omental model; SKOV3ip1-GFP adhesion/invasion on 3D omental model, fluorescence; Potency, µM (doses to about 45.8 µM), usual class: inhibitors; 46,000 compounds, 0.1% hits; AID 1963576; further: nearly all actives have a fitted effect of over 65% in size
#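 Adhesion/invasion was scored as fixed GFP-labeled SKOV3ip1 cell counts (488/509 nm), normalized to DMSO and tomatine controls. Cancer cells in serum-free medium, with four compound doses (0.36-46 umol/L), sat 2 hr at RT then 16 hr at 37 C on a 48 hr fibroblast/mesothelial/ECM culture.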
# A number is an active result; 0 = inactive; ? = inconclusive; - = not tested or not shown; [ ] = remark or other dose. Shown are actives, neighbours in structure and some others; about 3.1% of the full set was active somewhere. Unless noted, the call rests on the fitted dose curve; in most records, active means well fitted curve in the direction sought with a large enough effect; inconclusive means small, poorly fitted or top-dose-only effect, or another doubt; inactive means no such curve, though single readings can be large; an effect the other way counts as inactive or inconclusive.
SMILES,pS6 MEF inh,PMP22 txn,p53null 39C tox,S16 viability,p53null 32C kill,OvCa metastasis
CCS(=O)(=O)c1ncc(Cl)c(C(=O)Nc2ccc(S(=O)(=O)N(C)c3ccccc3)cc2)n1,0.41µM,1µM,?,4.5µM,0,0
CCCCNC(=O)CSc1nc2n[nH]c(C)c2c(=N)n1-c1cccc(C)c1,0,0,0,0,0,0
COc1nccc(-c2c(-c3ccc(F)cc3)ncn2C2CCNCC2)n1,-,-,-,-,-,0
CSc1oc(-c2ccc(F)cc2)nc1S(=O)(=O)c1ccccc1,-,-,0,-,0,-
O=C(Nc1ccc2oc(-c3cc(Br)ccc3Cl)nc2c1)c1cc2ccccc2o1,4.14µM,?,?,?,0[9.22 µM],?
CCOc1ccc(C2CC(=O)c3c([nH]c(C(=O)OC4CCC(C)CC4)c3C)C2)cc1 (configuration not stated),0,0,0,0,0,0
CCOc1ccc(N(CC)C(=O)c2cc3c(s2)-c2ccc(Cl)cc2SC3)cc1,0,?,10µM,0,0,0
COc1ccccc1N1CCN(Cc2cc(COC(C)C)c3cccnc3c2O)CC1,5.8µM,3.5µM,1.6µM,7.1µM,16µM,?
Cc1cccc(Nc2nnc(-c3ccc(C)c(S(=O)(=O)N4CCN(C)CC4)c3)c3ccccc23)c1,?,?,10µM,0,0,0
O=C(Nc1nc2c(s1)CCCC2)c1ccc2ncsc2c1,-,-,11µM,-,13µM,-
Cc1ccc(-n2c(SCc3cccc(F)c3)nc3[nH]ncc3c2=O)cc1C,0,?,0,?,0,0
COc1cc(C)c(C=CC(C)=CC=CC(C)=CC(=O)O)c(C)c1C,-,-,-,-,-,0
CC(=O)c1ccc(S(=O)(=O)Nc2ccc(-c3ccc(N4CCCCC4)nn3)cc2)cc1,0,-,15.8µM,-,?,0
Cc1cccc(CS(=O)(=O)c2ncc(Cl)c(C(=O)NCc3ccccc3)n2)c1,18µM,?,?,20µM,0,0
Cc1cccc(CCNC(=O)c2cc3c(s2)-c2c(C)cccc2OC3)c1,0,?,0,?,0,0
COc1ccc(Nc2cc(C)c3cc(NC(=O)c4cc(OC)cc(OC)c4)ccc3n2)cc1,0,?,0,0,0,?
CCOC(=O)c1ccc(NC(=O)c2nsc3ccccc23)cc1,0,0,10µM,?,7.9µM,0
Cc1cc(C)c(S(=O)(=O)NCC(c2cccs2)S(=O)(=O)c2ccccc2)c(C)c1 (configuration not stated),?,?,0,13µM,0,?
CCC1CCCCN1CCCNC(=O)c1cc2c(Cl)nc3ccc(C)cc3c2s1 (configuration not stated),0,?,20µM,?,0,?
Cc1cnn(C)c1C(=O)Nc1cc(Nc2ccc3c(C=Cc4ccccn4)n[nH]c3c2)ccc1F,-,-,-,-,-,0
Oc1ccccc1-c1nc(/C=C/c2ccccc2Cl)no1,0,?,10µM,0,10µM,0
NC1=N[C@@]2(c3cc(NC(=O)c4ccc(F)cn4)ccc3F)COC[C@@H]2CS1,-,-,-,-,-,0
COc1ccc(C(=O)NC(c2ccc(Cl)cc2)c2cc(Cl)c3cccnc3c2O)cc1 (configuration not stated),0,?,0,4µM,?,0
COC1=C2C[C@@H](C)C[C@H](OC)[C@@H](O)[C@@H](C)C=C(C)[C@H](OC(N)=O)[C@@H](OC)C=CC=C(C)C(=O)NC(=CC1=O)C2=O,-,-,-,-,-,0
O=C(Nc1ccc(NC(=O)c2cc3ccccc3o2)cc1)c1ccccc1,0,0,0,0,0,0
SMILES,pS6 MEF inh,PMP22 txn,p53null 39C tox,S16 viability,p53null 32C kill,OvCa metastasis
CCN1CCN(c2cc(C)c3cc(NC(=O)/C=C/c4ccc(C)cc4)ccc3n2)CC1,18µM,?,?,?,?,?
COc1cc([C@H]2Oc3cc([C@H]4Oc5cc(O)cc(O)c5C(=O)[C@H]4O)ccc3O[C@H]2CO)ccc1O,-,-,-,-,-,0
COc1ccc(F)cc1S(=O)(=O)Nc1cccc(-c2ccc(N3CCC(C)CC3)nn2)c1,0,-,?,-,?,0
COc1ccc(CNS(=O)(=O)c2ccc(-c3cc(C(F)(F)F)on3)s2)cc1OC,0,20µM,0,?,0,0
CCOC(=O)N1c2ccc(C(F)(F)F)cc2[C@@H](N(Cc2cc(C(F)(F)F)cc(C(F)(F)F)c2)C(=O)OC)C[C@H]1CC,-,-,-,-,-,0
CCCCN1C(=O)C(O)(c2c(C)[nH]c3ccccc23)c2cc(Br)ccc21 (configuration not stated),?,?,?,0,0,?
CC(=O)OCC(=O)[C@@]1(O)[C@H](C)C[C@H]2[C@@H]3C=C(C)C4=Cc5c(cnn5-c5ccccc5)C[C@]4(C)[C@@H]3[C@@H](O)C[C@@]21C,-,-,-,-,-,0
Cc1ccc(S(=O)(=O)C(CNS(=O)(=O)c2ccc(F)c(C)c2)c2cccs2)cc1 (configuration not stated),0,?,0,25µM,0,0
CCCNC(=O)[C@H]1O[C@H]1C(=O)N[C@H](C(=O)N1CCC[C@@H]1C(=O)OC)C(C)CC (some centres not stated),-,-,-,-,-,0
Cc1ccccc1C(C(=O)NC1CCCCC1)N(C(=O)CNc1ccc(C#N)cc1)c1cccc(F)c1 (configuration not stated),-,-,-,-,-,0
CCOC(=O)c1ccccc1NC(=O)N1CCc2c(sc(C)c2CC)C1c1ccccc1 (configuration not stated),0,?,0,0,0,0
CCOc1ccc(NC(=O)c2ccccc2O)cc1,-,-,7.9µM,-,7.1µM,-
Cc1cc(OCCCc2c(C(=O)O)n(Cc3cccnc3)c3c(-c4c(COc5ccc(N6CCN([S+](C)(=O)[O-])CC6)cc5)nn(C)c4C)cccc23)cc(C)c1Cl,-,-,-,-,-,0
O=C(Nc1ccc2oc(-c3ccc(Br)cc3)nc2c1)c1cc2ccccc2o1,0,0,0,0,0,0
CCCN1C(C(=O)c2ccccc2)=C(OC(=O)COc2ccc(C)cc2)c2ccccc2S1(=O)=O,0,?,32µM,0,0,0
COc1ccc2[nH]cc(CCNC(=O)Nc3ccccc3)c2c1,0,0,0,0,0,0
Cc1cc(Nc2cccc(C(F)(F)F)c2)nc2ccc(NC(=O)c3cccc(Cl)c3)cc12,?,?,13µM,0,0,0
O=C(Nc1ccc2nc(-c3ccco3)[nH]c2c1)c1cccs1,-,-,10µM,-,7.1µM,-
Fc1ccc(Nc2nc(Nc3ccc(F)cc3)nc(N3CCOCC3)n2)cc1,2.1µM,0,0,0,0,0
Cc1ccc(CSc2nc3cccnc3n2Cc2ccc(C(=O)NC3CCCCC3)cc2)cc1,0,?,11µM,0,13µM,?
COc1ccc(N2Cc3cccc(C(=O)Nc4ccc(C(C)C)cc4)c3C2=O)cc1,0,?,4µM,?,?,0
CCCNC(=O)c1ccc2c(c1)nc1n2CCCCC1,0,0,10µM,0,13µM,0
O=C(Nc1ccccc1)Nc1ccc(-c2ccc(C(=O)[C@H]3CCC[C@H]3C(=O)O)cc2)cc1,-,-,-,-,-,0
O=C(CSc1nccn1Cc1ccc(Cl)cc1)Nc1nc2ccccc2s1,0,0,14µM,0,0,0
Cc1ccc(CSc2nc3cccnc3n2Cc2ccc(C(=O)NCCc3cccs3)cc2)cc1,0,?,4µM,0,4.5µM,0
